Rows were chosen to be rich in hits. Some 18% of all compounds tested hit in one or more screens of this group.
IL1B secr inh: blocks inflammasome-driven IL-1 beta release. activity change, % at 57.5 µM. THP-1 LPS/ATP IL-1B secretion, AlphaLISA, 16 h; hits give low values. hit rate 4.7% among 360,000; in the data active = activity change below about -50%; inconclusive = mostly about -30% to -49%; also: % is scaled to controls: 0 for no effect and ±100 for the full control effect
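THP-1 cells pretreated 1 hr with compounds (up to 57.5 uM final), then stimulated with LPS (250 ng/mL final) plus ATP (1.25 mM final); secreted IL-1B measured by AlphaLISA after 16 hr, decreased signal indicating inhibition.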
DT40 TDP1 CPT: growth inhibition of DT40 Tdp1-/-;hTDP1 cells with camptothecin (screen for TDP1 inhibitors) | chicken DT40 Tdp1-/-;hTDP1 cells + 20 nM CPT, ATP luminescence, 48 h | Potency, µM (doses to about 46.2 µM), for the others: at the highest dose activity change, negative = growth inhibition, hits mostly inhibitors | hit rate 12% among 420,000; also: potency is read from the fitted curve at half-maximal effect; % is scaled to controls: 0 for no effect and ±100 for the full control effect; nearly all actives have a fitted effect of over 55% in size
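Chicken DT40 Tdp1-/- cells stably complemented with human TDP1 were seeded at 400 cells/well in medium containing 20 nM camptothecin, exposed to pin-transferred compounds, and grown at 37 °C for at least 48 hr. Viability was read as ATP luminescence.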
TGFb SMAD3 inh: inhibitors of TGF-b signaling; HepG2 CAGA-GFP TGF-b/SMAD3 reporter, GFP fluorescence, 18 h; TGF-beta stimulated, 500 pg/mL final; Potency, µM (top dose mostly 46.1 µM), inactives show at the top dose activity, negative = inhibition, most hits filed as inhibitors; hit rate 1.2% among 410,000; AID 588855; also: potency is read from the fitted curve at half-maximal effect; % is scaled to controls: 0 for no effect and ±100 for the full control effect; nearly all actives have a fitted effect of over 65% in size
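TGF-beta reporter screen: HEPG2 CAGA-GFP, 1% FBS, 500 pg/mL TGF-beta final, 18 h; per-cell GFP summed per well; curves fitted and categorized by class.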
HepG2 viability: counter-screen for TGF-b inhibitors: cytotoxicity in HepG2 cells; HepG2 CAGA-GFP viability, ATP luminescence, 18 h; Potency, µM (highest dose often 46.1 µM), for the others: top-dose activity change, negative = cytotoxicity, usual class: cytotoxic; hit rate 0.76% among 410,000; AID 588856; also: potency is read from the fitted curve at half-maximal effect
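HepG2 CAGA-GFP cells (1000/well, DMEM with 1% FBS) received compound, then TGF-beta at 500 pg/mL final, and were incubated 18 hours at 37 degrees C. Viability was read by CellTiter-Glo luminescence. Media-only wells were set as complete cell-killing and DMSO as no toxicity.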
TDP1 block: TDP1 (human) enzyme inhibition; Potency, µM (titrated, usually from 130 µM), inactives show top-dose activity change, negative = inhibition, usual class: inhibitors; recombinant TDP1, AlphaScreen DNA substrate cleavage; AID 485290; hit rate 0.28% among 350,000; Q9NUW8; also: potency is read from the fitted curve at half-maximal effect; % is scaled to controls: 0 for no effect and ±100 for the full control effect; nearly all actives have a fitted effect of over 40% in size
Target sequence (Q9NUW8 whole entry, looked up): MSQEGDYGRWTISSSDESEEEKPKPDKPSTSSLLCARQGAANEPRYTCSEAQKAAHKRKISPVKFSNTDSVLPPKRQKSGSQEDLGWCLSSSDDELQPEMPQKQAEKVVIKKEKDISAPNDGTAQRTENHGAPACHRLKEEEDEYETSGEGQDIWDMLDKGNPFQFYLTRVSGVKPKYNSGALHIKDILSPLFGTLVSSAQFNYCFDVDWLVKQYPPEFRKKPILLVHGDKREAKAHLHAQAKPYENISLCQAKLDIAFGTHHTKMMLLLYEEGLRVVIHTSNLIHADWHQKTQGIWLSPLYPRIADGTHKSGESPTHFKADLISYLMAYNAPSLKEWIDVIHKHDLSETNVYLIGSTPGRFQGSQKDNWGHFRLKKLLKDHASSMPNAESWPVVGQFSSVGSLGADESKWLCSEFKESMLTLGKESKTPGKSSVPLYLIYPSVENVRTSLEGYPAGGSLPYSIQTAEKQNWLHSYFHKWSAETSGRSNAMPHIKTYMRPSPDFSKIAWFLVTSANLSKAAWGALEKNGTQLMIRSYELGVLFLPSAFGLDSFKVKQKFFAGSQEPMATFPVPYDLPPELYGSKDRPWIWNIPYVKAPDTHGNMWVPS
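Enzyme-compound mixtures sat 15 min at room temperature, followed by a 5 min reaction with 15 nM final substrate and 10 min with AlphaScreen beads. Recombinant human Tdp1 was used at 1 nM final.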
DT40 TDP1 no CPT: qHTS for Inhibitors of human tyrosyl-DNA phosphodiesterase 1 (TDP1): qHTS in cells in absence of CPT. DT40 Tdp1-/- hTDP1 cells, no CPT, ATP luminescence, 48 h. Potency, µM (top dose mostly 46.2 µM), for the others: at the top dose activity change, negative = growth inhibition, hits mostly inhibitors. hit rate 15% among 420,000. AID 686978, 2013; also: potency is read from the fitted curve at half-maximal effect; % is scaled to controls: 0 for no effect and ±100 for the full control effect; nearly all actives have a fitted effect of over 55% in size
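Cells were dispensed at 400 per well, compounds added by pin tool, plates incubated ≥48 hr at 37 °C, then CellTiter-Glo added for 30 min at room temperature before luminescence reading. Line: DT40 Tdp1-/- complemented with hTDP1; camptothecin omitted.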
Starred values were filed as active, the others as inactive; ? = inconclusive; nt = no result shown; [ ] = remark or other dose. Unless noted, calls follow the shape of the dose curve; as a rule, active = well fitted curve in the direction sought with a large enough effect; inconclusive = small, poorly fitted or top-dose-only effect, or another doubt; inactive = no such curve, though single readings can be large; an effect the other way counts as inactive or inconclusive.

SMILES | IL1B secr inh | DT40 TDP1 CPT | TGFb SMAD3 inh | HepG2 viability | TDP1 block | DT40 TDP1 no CPT
C=CCOc1ccccc1CNc1cccc(F)c1 | -5 | ? | -3% | 15% | 3% | -28%
CCOC1(OCC)C(c2ccc(Cl)cc2)C(C#N)(C#N)C1(OCC)OCC (stereo not given) | -57* | ? | ? | -39% | -7% | 18µM*
Cc1cc(C(=O)N/N=C/c2ccc3c(c2)OCO3)c(C)n1-c1ccc(F)cc1 | -9 | ? | -2% | -20% | 6% | 13µM*
COc1ccc(S(=O)(=O)N2CCN(C(=O)c3ccc(NC(C)=O)cc3)CC2)cc1 | -22 | 1% | -4% | 0% | 1% | 15%
CSc1ccc(C(=O)C2CCCN(C(=O)c3ccc4c(c3)no[n+]4[O-])C2)cc1 (stereo not given) | -67* | ? | ? | -18% | nt | 13µM*
CCCNC(=O)c1ccc(-c2nc3ccccc3s2)s1 | -10 | ? | 26% | -10% | -3% | 10µM*
O=c1[nH]c(=O)n([C@H]2CCCO2)cc1F | nt | 1% | nt | nt | nt | -4%
CCOC(=O)N1CCN(Cc2ccccc2F)CC1 | -3 | -3% | -4% | 15% | 0% | 2%
COc1ccc(CNC(=O)C[C@H]2C[C@H](C(=O)N3CCCCC3)[C@@]3(CCc4ccccc4)c4[nH]c5cc(-c6ccco6)ccc5c4CCN3C2=O)cc1OC | -24 | ? | ? | 4% | 3%[56.1 µM] | ?
COc1ccc(NC(=O)COC(=O)c2ccc(S(=O)(=O)N(C)c3ccccc3OC)cc2)cc1 | 0 | -4% | 1% | 1% | nt | 19%
Cc1ccccc1/C=N/n1c(-c2ccccn2)n[nH]c1=S | 24 | 15% | 10% | -1% | 4% | -3%
CC1(c2ccccc2)CC(C)(C)N(C(=O)c2ccccc2Cl)c2ccccc21 (stereo not given) | nt | 6.5µM* | -17% | -8% | nt | 5.2µM*
OCc1ccccc1CN1CCCCCC1 | 2 | 0% | 0% | 4% | nt | -3%
COc1ccc(-c2cnnc(N/N=C/c3c(C)nn(-c4ccccc4)c3Cl)n2)cc1 | -3 | 3.7µM* | -22% | 16% | 0% | 5.2µM*
CCCCn1c(N)c(N(CC(C)C)C(=O)C2CCN(S(=O)(=O)c3ccc(OCC)cc3)CC2)c(=O)[nH]c1=O | ? | -28% | 0% | -19% | -5% | 1%
CCOC(=O)c1c(CSc2ccccc2)oc2cc(Br)c(O)c(CN(C)C)c12 | -26 | 16µM* | 3% | -15% | 6% | ?
O=C(Nc1cc(C(F)(F)F)ccc1Cl)c1cnn(-c2ccccc2)c1-n1cccc1 | nt | 23µM* | ? | -24% | 0% | 23µM*
COc1ccccc1C(O)c1ncc(-c2cccc(C(F)(F)F)c2)[nH]1 (stereo not given) | -20 | -9% | -21% | -19% | nt | ?
O=C(CC1CC2CCC1C2)Nc1nc(-c2ccccn2)cs1 (stereo not given) | 91 | ? | -29% | -23% | 8% | 6.5µM*
Cc1ccc(CN2C(=O)CCC2C(=O)NCCN2CCN(c3cccc(Cl)c3)CC2)cc1 (stereo not given) | ? | ? | -26% | -1% | 5% | 15µM*
CC(C)C[C@@H]1CN(CCCC[C@H]2CNC(=O)C(=O)N2CCC2CCCCC2)C(=O)C(=O)N1CCc1ccc(O)cc1 | -4 | -3% | nt | nt | nt | -22%

High-throughput results from PubChem.
